Test systems include HT29 colon; SNB-19 CNS; U251 CNS; PC-3 prostate; SK-MEL-5 melanoma; UACC-62 melanoma; LOX IMVI melanoma; SK-MEL-28 melanoma; SK-MEL-2 melanoma; EKVX NSCLC; SN12C renal; UO-31 renal; TK-10 renal; ACHN renal; CAKI-1 renal; A498 renal; HL-60(TB) leukemia; CCRF-CEM leukemia; SNB-75 CNS.
What all share (assay): NCI-60 one-dose screen, 48 h (100 = growth as untreated, 0 = no growth, -100 = all killed)
Holding throughout (conditions): 10 µM unless noted

Among the data in PubChem BioAssay (NCI) are growth values, retold here.

Each structure is given as a SMILES string. Values joined by “and” are separate entries in the source; they are usually repeats but may differ in a detail not shown here. Equal values may be shown once. This is part of a sample that, as a whole, favours compounds with a hit. Of some 83,000 tested, about 20% had one in any assay.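 Cell lines were cultured in 96-well plates, exposed to a single compound concentration, and assessed for percent growth 48 hours later.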 Values without a mark were called inactive. Active and inactive are the calls of the source. The calls were made as follows: active = growth percent below 10; inactive = the rest.

Consider `O=C=Nc1ccc(Br)cc1`, for which the growth was 118% in the assay with HT29 colon; 111% with SNB-19 CNS; 110% in the assay on U251 CNS; 78.8% with PC-3 prostate; 81% in the assay with SK-MEL-5 melanoma; 97.4% in the assay on UACC-62 melanoma. The growth in the assay with LOX IMVI melanoma was 106%; with SK-MEL-28 melanoma, 110%; in the assay on SK-MEL-2 melanoma, 109%; in the assay with EKVX NSCLC, 102%; with SN12C renal, 111%; with UO-31 renal it was 102%. For the same compound, the growth was 109% with TK-10 renal; 114% in the assay on ACHN renal; 104% with CAKI-1 renal; 94.2% with A498 renal; 96.4% with HL-60(TB) leukemia; 103% with CCRF-CEM leukemia.
Regarding `CCCC[C@@H]1CCN2C[C@@H](O)[C@@H](O)[C@@H]2[C@H]1O`, the growth in the assay with UACC-62 melanoma is 111% [100 µM] and 89.9% [100 µM]; with TK-10 renal, 113% [100 µM] and 98.7% [100 µM].
Consider `OC[C@@H](O)[C@@H](O)CO`, for which the growth in the assay with HL-60(TB) leukemia was 92.4%.
On to `CCOP(=O)(OCC)C(=O)N(CC)CC`, for which the growth is 114% with HT29 colon; 102% with SNB-75 CNS; 103% with SNB-19 CNS; 95% with U251 CNS; 96.5% in the assay on PC-3 prostate; 94.4% with SK-MEL-5 melanoma. Moreover, the growth is 107% with UACC-62 melanoma; 104% with LOX IMVI melanoma; 103% in the assay on SK-MEL-2 melanoma; 103% in the assay on SN12C renal; 104% in the assay on UO-31 renal; 105% with ACHN renal. Moreover, the growth in the assay on CAKI-1 renal is 103%; in the assay with HL-60(TB) leukemia, 91.8%; with CCRF-CEM leukemia, 89.1%.
Regarding `CCOC(=O)C1=C(C)/C(=C\c2[nH]c(C)c(C(=O)OCC)c2C)N=C1C`, the growth with HL-60(TB) leukemia was 41.6%.
As for `CCCCn1c(=O)c(C(=O)NCc2ccccc2Cl)c(O)c2ccccc21`, the growth in the assay on HT29 colon is 75.5%; in the assay with SNB-75 CNS, 98.4%; with SNB-19 CNS, 82.6%; in the assay with U251 CNS it was 68.2%; with PC-3 prostate, 34.1%; with SK-MEL-5 melanoma, 72.7%. Also, the growth with UACC-62 melanoma was 88.5%; in the assay on LOX IMVI melanoma it was 55.4%; in the assay with SK-MEL-2 melanoma it was 94.3%; in the assay on EKVX NSCLC, 56.5%; in the assay with SN12C renal, 76.7%; with UO-31 renal, 73.4%. Moreover, the growth is 84.3% in the assay with TK-10 renal; 81.3% in the assay on ACHN renal; 79.6% in the assay with CAKI-1 renal; 71.2% with A498 renal; 60.7% in the assay on HL-60(TB) leukemia.
As for `CCOC(=O)c1ccccc1C(=O)OCC`, the growth in the assay with HT29 colon is 102%; with U251 CNS, 99.9%; with PC-3 prostate it was 113%; in the assay on SK-MEL-5 melanoma, 110%; with UACC-62 melanoma it was 91.4%; in the assay with LOX IMVI melanoma it was 97.9%. Besides, the growth with SK-MEL-2 melanoma is 89.7%; in the assay on EKVX NSCLC, 80.3%; in the assay on SN12C renal, 94.6%; in the assay with UO-31 renal, 84.8%; in the assay on TK-10 renal, 98.2%; in the assay with ACHN renal, 98.4%. The growth was 77.2% in the assay with CAKI-1 renal, 104% with A498 renal, 141% in the assay with HL-60(TB) leukemia and 94.8% in the assay on CCRF-CEM leukemia.
Consider `O=C1C=CC(=O)N1CO`, for which, in the assay on HL-60(TB) leukemia, the growth is -11.7% (active).
For the compound `Oc1cc(N2CC2)c(O)cc1N1CC1`, the growth in the assay with HT29 colon was 1.49% (active); with SNB-19 CNS, 26.8%; with U251 CNS, -2.16% (active); with PC-3 prostate, 25%; in the assay with SK-MEL-5 melanoma, -95% (active); in the assay on UACC-62 melanoma, -67.2% (active). For the same compound, the growth in the assay with LOX IMVI melanoma was 1.44% (active); with SK-MEL-28 melanoma it was -50.9% (active); with SK-MEL-2 melanoma, -37.5% (active); with EKVX NSCLC, 58.4%; in the assay with SN12C renal it was 12.7%; in the assay with UO-31 renal it was -36.6% (active). The growth in the assay with TK-10 renal was -7.44% (active); with ACHN renal, 2.38% (active); with CAKI-1 renal it was -1.5% (active); in the assay with A498 renal it was -75.2% (active); in the assay on HL-60(TB) leukemia, 16.1%; in the assay on CCRF-CEM leukemia, 24.7%.
For the compound `Cc1ccccc1-n1c(/C=C\c2ccccn2)nc2ccccc2c1=O`, the growth is 79.7% with HT29 colon; 44.9% in the assay on SNB-75 CNS; 87.9% in the assay with SNB-19 CNS; 56.5% in the assay on PC-3 prostate; 73.7% with SK-MEL-5 melanoma; 64.5% in the assay with UACC-62 melanoma. The growth in the assay with SK-MEL-28 melanoma is 83.2%; with SK-MEL-2 melanoma, 79.4%; with EKVX NSCLC it was 82.8%; with SN12C renal, 77.7%; with TK-10 renal, 49%; in the assay on CAKI-1 renal, 31.2%. Further, the growth with A498 renal is 62.1%; with HL-60(TB) leukemia, 19.9%.
For `CCOC(=O)C1C(C=C(C)C)C1(C)C` (stereo not given), the growth is 116% with HT29 colon; 103% in the assay with SNB-19 CNS; 99.3% in the assay on U251 CNS; 93% in the assay on PC-3 prostate; 109% in the assay with SK-MEL-5 melanoma; 99.8% in the assay with UACC-62 melanoma. Moreover, the growth with LOX IMVI melanoma is 104%; in the assay on SK-MEL-2 melanoma it was 121%; in the assay on EKVX NSCLC it was 110%; in the assay on SN12C renal it was 104%; in the assay with UO-31 renal it was 120%; in the assay on TK-10 renal, 107%. The growth in the assay on ACHN renal was 100%; in the assay with CAKI-1 renal, 95.8%; in the assay on A498 renal, 105%; with HL-60(TB) leukemia, 117%; with CCRF-CEM leukemia, 82.6%.
Regarding `O=S(=O)(c1ccc(O)cc1)c1ccccc1O`, the growth with HT29 colon is 112%; in the assay with SNB-19 CNS it was 104%; in the assay on U251 CNS, 107%; with PC-3 prostate, 89%; in the assay with SK-MEL-5 melanoma it was 102%; in the assay on UACC-62 melanoma, 98.2%. For the same compound, the growth with SK-MEL-2 melanoma was 104%; in the assay with EKVX NSCLC, 107%; in the assay on SN12C renal, 101%; with TK-10 renal, 107%; with ACHN renal, 98.7%; in the assay with CAKI-1 renal it was 96.2%. Also, the growth is 97% with A498 renal, 106% in the assay with HL-60(TB) leukemia and 88.6% in the assay on CCRF-CEM leukemia.
